Bioassay records as filed in PubChem.
TDP1 cell CPT = qHTS for Inhibitors of human tyrosyl-DNA phosphodiesterase 1 (TDP1): qHTS in cells in presence of CPT; chicken DT40 Tdp1-/-;hTDP1 cells + 20 nM CPT, ATP luminescence, 48 h; AID 686979, 2013; Potency, µM (series often up to 46.2 µM), for the others: top-dose activity change, negative = growth inhibition, most hits filed as inhibitors; 12% of 420,000 active; also: potency is read from the fitted curve at half-maximal effect; nearly all actives have a fitted effect of over 55% in size
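Chicken DT40 Tdp1-/- cells complemented with human TDP1, 400 cells/well, exposed to compounds plus 20 nM camptothecin for at least 48 h at 37 C; viability read as ATP content by CellTiter-Glo luminescence.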
HT1080-NT tox = qHTS for induction of synthetic lethality in tumor cells producing 2HG: qHTS for the HT-1080-NT fibrosarcoma cell line | HT-1080-NT fibrosarcoma viability, CellTiter-Glo ATP luminescence, 48 h | Potency, µM (highest dose often 46.1 µM), for inactives: top-dose activity, negative = less viability, hits mostly cytotoxic | 1.6% of 360,000 active;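 also: NT is the 2HG producing partner of a matched IDH1 knockdown line; potency is read from the fitted curve at half-maximal effect; 0% = DMSO-treated cells and -100% = media-only wells without cells; nearly all actives have a fitted effect of over 55% in size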
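Viability by CellTiter-Glo luminescence after 48 h compound exposure at 37C of HT-1080-NT cells (750/well, RPMI, 5% FBS). % activity scaled between DMSO wells and medium-only wells, then curve-fitted and categorized by curve class.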
IL-1B inflam inh = qHTS for Inhibitors of Inflammasome Signaling: IL-1-beta AlphaLISA Primary Screen; AID 743279, 2014; 4.7% of 360,000 active; THP-1 LPS/ATP IL-1B secretion, AlphaLISA, 16 h; hits give low values; activity change, % at 57.5 µM; in the data active = activity change below about -50%; inconclusive = mostly about -30% to -49%
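THP-1 cells pretreated 1 hr with compounds (up to 57.5 uM final), then stimulated with LPS (250 ng/mL final) plus ATP (1.25 mM final); secreted IL-1B measured by AlphaLISA after 16 hr, decreased signal indicating inhibition.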
DT40 TDP1 no CPT = qHTS for Inhibitors of human tyrosyl-DNA phosphodiesterase 1 (TDP1): qHTS in cells in absence of CPT; 15% of 420,000 active; Potency, µM (series often up to 46.2 µM), inactives show top-dose activity change, negative = growth inhibition, actives largely listed as inhibitors; DT40 Tdp1-/- hTDP1 cells, no CPT, ATP luminescence, 48 h; also: potency is read from the fitted curve at half-maximal effect; nearly all actives have a fitted effect of over 55% in size
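A cellular qHTS used chicken DT40 cells lacking endogenous Tdp1 but carrying stably transfected human TDP1. Compounds were applied without camptothecin, and cell growth kinetics were judged by ATP-dependent luminescence after ≥48 hr.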
HT1080 IDH1KD tx = qHTS for induction of synthetic lethality in tumor cells producing 2HG: qHTS for the HT-1080-IDH1KD cell line | Potency, µM (doses to about 46.1 µM), for the others: at the top dose activity, negative = toxicity, hits mostly cytotoxic | 2% of 360,000 active | HT-1080 IDH1 knockdown viability, ATP luminescence, 48 h;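 also: potency is read from the fitted curve at half-maximal effect; 0% = DMSO wells and -100% = cell-free medium wells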
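CellTiter-Glo luminescence after 48 h compound exposure at 37 degrees C of IDH1-knockdown HT-1080 cells in 5% FBS RPMI. %Activity scaled between DMSO wells and cell-free media wells, with curves fitted and assigned curve classes.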
ALOX12 inh = Primary qHTS assay for inhibitors of human arachidonate 12S-lipoxygenase (ALOX12): Round 2 | purified 12hLO, xylenol orange hydroperoxide absorbance | Polyunsaturated fatty acid lipoxygenase ALOX12 (Homo sapiens), P18054 | 1.1% of 580,000 active | Potency, µM (titrated, usually from 108 µM), inactives show at the highest dose activity change, negative = inhibition, usual class: inhibitors; also: potency is read from the fitted curve at half-maximal effect
Target sequence (P18054 whole entry, looked up): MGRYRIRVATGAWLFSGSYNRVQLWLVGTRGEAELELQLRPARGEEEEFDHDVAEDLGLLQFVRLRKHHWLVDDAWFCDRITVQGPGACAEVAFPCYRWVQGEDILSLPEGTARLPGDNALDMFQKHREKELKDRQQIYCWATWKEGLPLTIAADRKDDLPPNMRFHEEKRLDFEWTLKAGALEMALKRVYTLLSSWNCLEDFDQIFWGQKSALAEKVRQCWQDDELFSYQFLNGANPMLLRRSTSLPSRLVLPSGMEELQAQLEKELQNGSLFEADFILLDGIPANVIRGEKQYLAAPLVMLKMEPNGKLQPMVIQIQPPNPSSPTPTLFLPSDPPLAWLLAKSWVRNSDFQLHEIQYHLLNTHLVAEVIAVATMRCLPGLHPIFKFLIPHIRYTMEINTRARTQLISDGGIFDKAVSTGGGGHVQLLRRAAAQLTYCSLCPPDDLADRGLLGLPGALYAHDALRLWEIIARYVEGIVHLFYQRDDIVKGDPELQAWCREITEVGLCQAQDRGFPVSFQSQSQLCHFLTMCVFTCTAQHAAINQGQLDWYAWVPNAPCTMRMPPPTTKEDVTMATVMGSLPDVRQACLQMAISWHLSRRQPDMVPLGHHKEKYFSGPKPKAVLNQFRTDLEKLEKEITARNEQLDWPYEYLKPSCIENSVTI
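Purified human 12hLO at 150 nM in 25 mM Hepes, 0.01% Triton X-100, pH 7.0, preincubated 15 min at room temperature with compound. Reaction started with 40 uM arachidonic acid, 30 min at room temperature. Hydroperoxide measured by Fe-xylenol orange, 573/405 nm absorbance ratio.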
Numbers without * were called inactive; u = inconclusive; x = no result given; ! = not active in a repeat; [ ] = remark or other dose. Shown is part of a subset that was picked to be rich in hits. Unless noted, calls follow the shape of the dose curve; as a rule, active = well fitted curve in the direction sought with a large enough effect; inconclusive = small, poorly fitted or top-dose-only effect, or another doubt; inactive = no such curve, though single readings can be large; an effect the other way counts as inactive or inconclusive. Unless noted, % is scaled to controls: 0 for no effect and ±100 for the full control effect.

SMILES	TDP1 cell CPT	HT1080-NT tox	IL-1B inflam inh	DT40 TDP1 no CPT	HT1080 IDH1KD tx	ALOX12 inh
O=C(Nc1cccc(Cl)c1)Nc1nc(-c2ccc(Cl)cc2)cs1	12µM*	-15%	-2	16µM*	-18%	-6%
COc1cc(Cn2c(-c3nonc3N)nc3ccccc32)ccc1C	2.9µM*	3.7µM*	7	4.1µM*	1.8µM*	82%
CCOC(=O)c1c(C)[nH]c(C)c1S(=O)(=O)N1CCCC(C(=O)N2CCN(c3cccc(Cl)c3)CC2)C1 (stereo not given)	21µM*	x	x	21µM*	x	-26%
CCOc1ccc(CN2CCc3nc(Nc4ccc(OC)cc4OC)ncc3C2)cc1	21µM*	x	x	u	x	-13%
Cc1ccccc1NC(=O)c1ccc([N+](=O)[O-])o1	u	-25%	u	12µM*	26µM*	-10%
O=C(NNC(=O)c1ccccc1O)c1cc2ccccc2o1	u	-14%	99	23µM*	-11%	u
COc1cc(O)c(C(CCN2CCCC2)c2ccc3c(c2)OCO3)c(OC)c1 (stereo not given)	23µM*	-1%	u	23µM*	-7%	u
CCn1cc(CN(C)CC2(O)CCCN(Cc3ccc(C(C)C)cc3)C2=O)cn1 (stereo not given)	x	x	x	x	x	29%
COc1ccc(CCNc2ccc(C(CC(N)=O)NC(=O)Cc3cccc4ccccc34)cc2[N+](=O)[O-])cc1 (stereo not given)	23µM*	0%	-3	u	1%	0%
Cc1cccc(C)c1NC(=O)CSc1nc(C)c(CC(=O)c2ccc(Br)cc2)c(C)c1C#N	21µM*	34%	24	u	14%	0%
O=C(CCN1C(=O)/C(=C\c2cccc(Br)c2)SC1=S)N1CCOCC1	6.5µM*	0%	u	6.5µM*	-1%	1%
CCCCOC(=O)c1ccc(NC(=O)CSc2nc3c(c(=O)[nH]2)CCCC3)cc1	u	x	x	13µM*	x	u
Cc1ccn(CC(=O)NC2CCCN(Cc3ccc(CC(C)C)cc3)C2)n1 (stereo not given)	u	-28%	0	u	-11%	-21%
CNC(=O)c1ccc(NC(=O)c2nn(C(C)C)c(=O)c3ccccc23)cc1	x	x	x	x	x	-5%
CCc1cccc(NC(=O)c2cc(S(=O)(=O)N3CCCCC3)ccc2N2CCOCC2)c1	21µM*	-7%	u	16µM*	-9%	-12%
O=C(c1ccc2nccn2c1)N1CCN(c2ncccn2)CC1	x	x	x	x	x	7%[176 µM]
O=Cc1ccc(F)c([B-](F)(F)F)c1	5%	-2%	-4	-8%	-7%	12%
CCOC(=O)c1cccc(Nc2ncnc3ccc(C)cc23)c1	15µM*	u	-15	21µM*	u	0%
O=C(NCCN1CCOCC1)C1CN(S(=O)(=O)c2ccccc2)CC12CCCCC2 (stereo not given)	x	x	x	x	x	1%
COCCNC(=S)N/N=C(\C)c1ccc(OC(F)F)cc1	16µM*	2%	-11	3%	0%	u
C[C@]12CCC(=O)C=C1CC[C@@H]1[C@@H]2[C@@H](O)C[C@@]2(C)[C@H]1CC[C@]2(O)C(=O)COC(=O)CCC(=O)O	u	u	u	8.4µM*!	29%	-13%
COc1ccc(-c2nc3ccccn3c2NC2CCCCC2)cc1SC1CCCCC1	u	u	-75*	16µM*	u	u
OC(CNCCc1ccc(C(F)(F)F)cc1)COc1cccc2ccccc12 (stereo not given)	u	-27%	-63*	u	-11%	u
CCOc1ccccc1Oc1coc2cc(OCC(=O)N3CCCCCC3)ccc2c1=O	x	x	x	x	x	-14%
Cc1cc(C(=O)NCCCN(C)C)c2ccccc2n1	-3%	1%	3	3%	1%	u
SMILES	TDP1 cell CPT	HT1080-NT tox	IL-1B inflam inh	DT40 TDP1 no CPT	HT1080 IDH1KD tx	ALOX12 inh
Cc1cc(C)c2c(N)c(C(=O)c3ccccc3Cl)sc2n1	-29%	-8%	-9	u	-9%	11%
CCCCCCn1nc(C(=O)OCC(=O)c2c(N)n(C)c(=O)n(C)c2=O)c2ccccc2c1=O	21µM*	1%	u	18µM*	4%	63%
c1ccc(Nc2nc(-c3cccc4ccccc34)cs2)cc1	x	x	x	x	x	-23%
CCOc1ccc(C(=O)Nc2ccc3oc(-c4ccc(C)cc4C)nc3c2)cc1Br	u	x	x	13µM*	x	-2%
CC1CC(C)CN(C(=O)Cn2ncc3c([nH]c4ccccc43)c2=O)C1 (stereo not given)	u	3%	27	u	-15%	-9%
COC/C=C/C1=CC2=CC(=O)C(C)(OC(=O)c3cnc4ccccc4n3)C(=O)C2=CN1C1CC1 (stereo not given)	u	0%	-13	21µM*	4%	-20%
CCc1cc(C(=O)/C=C/c2cc3c(cc2C)OCCO3)c(O)cc1O	13µM*	u	x	11µM*	-66%	x
COC(=O)C1=C(C)OC(N)=C(C#N)C1c1ccc(-c2ccccc2)cc1 (stereo not given)	x	x	x	x	x	35µM*
Cc1oc(-c2ccccc2F)nc1CN1CCC(C(=O)NC2CCCc3ccccc32)CC1 (stereo not given)	15µM*	-3%	-11	u	1%	0%
CS(=O)(=O)c1ccc(NC(=O)C(c2ccccc2)c2ccccc2)cc1	x	x	x	x	x	-23%
Cc1cccc(N(C)c2nc3ccc(C(=O)c4ccccc4)cc3n3c(C)nnc23)c1	u	x	x	21µM*	x	-26%
CCCNC(=O)C1(C)CCCN(C(=O)c2cc(C)nn2C(C)(C)C)C1 (stereo not given)	12µM*	17%	28	u	u	5%
CCOc1ccccc1C(=O)NC1CCN(c2cnn(CCOC)c(=O)c2)CC1	x	x	x	x	x	21%
